Compound activity deposited in PubChem BioAssay by Broad Institute.
Many of the other results were omitted from the sample, so hits are more common in it than they were.
NOMO-1 viab = STK33 inhibitor candidate reducing NOMO-1 cell viability; NOMO-1 AML viability, CellTiter-Glo luminescence, 72 h; inhibition, % (test concentration not listed); actives 7.5% (n = 37,000); AID 2330; in the data active = inhibition above about 80%
PD-1 reverse act = activators reversing PD-1 mediated T-cell inhibition; primary human CD4 T cells, PD-L1 beads, CellTiter-Glo 96 h; activation, % (concentration not given with the values); 29,000 tested, under 10 active; AID 2316; call rule not given here
STK33 inh = inhibitors of human STK33 kinase; Q9BYT3; ADP-Glo luminescence, MBP substrate; inhibition, % at 12.5 µM; actives 0.44% (n = 27,000); AID 2322; in the data active = inhibition above about 20%
Target sequence (Q9BYT3 whole entry, looked up): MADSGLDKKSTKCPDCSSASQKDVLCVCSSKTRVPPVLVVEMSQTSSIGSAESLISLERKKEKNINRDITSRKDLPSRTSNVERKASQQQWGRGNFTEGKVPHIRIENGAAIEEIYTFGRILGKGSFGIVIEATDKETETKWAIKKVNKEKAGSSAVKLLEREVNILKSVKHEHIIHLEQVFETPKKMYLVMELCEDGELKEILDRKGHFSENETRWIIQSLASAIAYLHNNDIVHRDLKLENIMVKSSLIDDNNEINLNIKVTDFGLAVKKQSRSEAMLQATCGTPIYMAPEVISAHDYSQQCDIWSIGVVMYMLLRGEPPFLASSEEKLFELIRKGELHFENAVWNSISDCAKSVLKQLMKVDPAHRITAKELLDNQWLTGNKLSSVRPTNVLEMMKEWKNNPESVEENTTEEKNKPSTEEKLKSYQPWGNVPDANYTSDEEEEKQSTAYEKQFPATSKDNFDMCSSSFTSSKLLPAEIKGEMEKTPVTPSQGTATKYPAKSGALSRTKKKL
Of the large screens only hits and unclear results are named; the others gave an inactive call.

O=C(c1cc2cc(Br)ccc2oc1=O)N1CCCc2ccccc21	none (no result: STK33 inh)
COc1ccc(OC)c(NC(=O)COc2ccc3c4c(c(=O)oc3c2C)CCC4)c1	none
C[C@@H]1CN([C@H](C)CO)C(=O)Cc2cc(NC(=O)Nc3ccc4c(c3)OCO4)ccc2O[C@@H]1CN(C)C(=O)Nc1ccc(C(F)(F)F)cc1	none
Cc1ccccc1OCC(=O)Nc1cccc(-c2nc3ccccc3s2)c1	none
C[C@@H]1CN([C@H](C)CO)C(=O)Cc2cc(NC(=O)Nc3ccc4c(c3)OCO4)ccc2O[C@@H]1CN(C)Cc1ccc(-c2ccccc2)cc1	none
CC1=Nc2ccc(Br)cc2C(c2ccccc2)N1CC(=O)NN (stereo not drawn)	none (no result: STK33 inh)
C[C@H](CO)N1C[C@H](C)[C@@H](CN(C)Cc2ccc(C(=O)Nc3ccccc3N)cc2)Oc2ccc(NS(=O)(=O)c3ccc(Cl)cc3)cc2C1=O	none (no result: STK33 inh)
C[C@H](CO)N1C[C@H](C)[C@H](CN(C)Cc2ccc(Cl)c(Cl)c2)Oc2ccc(NC(=O)Nc3ccccc3)cc2CC1=O	NOMO-1 viab 116
C[C@@H]1CN([C@H](C)CO)C(=O)Cc2cc(NC(=O)Nc3ccc(F)cc3)ccc2O[C@H]1CN(C)S(=O)(=O)c1ccccc1	none (no result: PD-1 reverse act)
COc1cc(CCC(O)CC(O)CCc2ccc(O)c(OC)c2)ccc1O (stereo not drawn)	none (no result: NOMO-1 viab, PD-1 reverse act)
CC(C)=CCC/C(C)=C/CC/C(C)=C/CSc1ncn[nH]1	none
COC(=O)c1c(NC(=O)c2ccccc2N(C)S(=O)(=O)c2ccccc2)sc2c1CCCC2	NOMO-1 viab 117
C[C@H]1CN([C@@H](C)CO)C(=O)c2cc(NS(=O)(=O)c3ccccc3)ccc2O[C@H]1CN(C)Cc1ccc(Cl)c(Cl)c1	none
O=C1c2ccccc2C(=O)N1C(CO)C(O)c1ccccc1 (stereo not drawn)	none (no result: STK33 inh)
COc1ccc(S(=O)(=O)N(C)C[C@H]2Oc3ccc(NC(=O)Nc4ccc(F)cc4)cc3CC(=O)N([C@@H](C)CO)C[C@@H]2C)cc1	none
COc1cc(OC)c(NC(=O)CSc2nc3ccc([N+](=O)[O-])cc3s2)cc1Cl	none
C[C@H](CO)N1C[C@H](C)[C@@H](CN(C)Cc2ccc(C(F)(F)F)cc2)Oc2ccc(NC(=O)Nc3ccc(F)cc3)cc2C1=O	NOMO-1 viab 119 (no result: STK33 inh)
c1ccc(-c2noc(COc3cccc4ccccc34)n2)nc1	none
N#Cc1cc2c(nc1SCC(=O)Nc1cccc(F)c1)CCCC2	NOMO-1 viab 92 (no result: PD-1 reverse act)
C[C@H](CO)N1C[C@H](C)[C@H](CN(C)S(=O)(=O)c2ccc(Cl)cc2)Oc2ccc(NC(=O)Nc3ccccc3)cc2CC1=O	NOMO-1 viab 111 (no result: PD-1 reverse act, STK33 inh)
COC(=O)/C=C1/NCC(OC(=O)c2ccc(C(C)(C)C)cc2)CNC1=O (stereo not drawn)	none (no result: STK33 inh)
C[C@@H]1CCCCO[C@@H](CN(C)Cc2ccc(C(F)(F)F)cc2)[C@@H](C)CN([C@H](C)CO)C(=O)c2cc(NC(=O)Nc3ccc(F)cc3)ccc2O1	none (no result: PD-1 reverse act)
C[C@@H]1CN([C@@H](C)CO)C(=O)c2cc(NC(=O)Cc3cn(C)c4ccccc34)ccc2O[C@@H]1CN(C)Cc1ccc(C(F)(F)F)cc1	NOMO-1 viab 106 (no result: STK33 inh)
C[C@H]1CN([C@@H](C)CO)C(=O)c2cccc(NC(=O)Nc3ccc4c(c3)OCO4)c2O[C@@H]1CN(C)Cc1ccc(C(=O)Nc2ccccc2N)cc1	NOMO-1 viab 127.4 (no result: STK33 inh)
O=C1c2ccccc2-c2n[nH]c3cccc1c23	STK33 inh 111
COc1ccc(CC(=O)Nc2ccc(O)cc2C(=O)O)cc1OC	none (no result: PD-1 reverse act)
Cc1ccc(NC(=O)c2oc3ccccc3c2NC(=O)Cc2coc3ccc(C)cc23)cc1	none
COc1ccc(NC(=O)CSc2ncnc3sc(-c4ccccc4)cc23)cc1Cl	none
C[C@@H]1CN([C@H](C)CO)C(=O)c2cccc(NC(=O)c3nc4ccccc4s3)c2O[C@@H]1CN(C)S(=O)(=O)c1ccccc1	none (no result: PD-1 reverse act, STK33 inh)
FC(F)(F)C1=Nc2ccccc2N(c2ccc(Cl)c(Cl)c2)C1	none
C[C@@H]1CCCCO[C@H](CN(C)C(=O)Nc2ccc(C(F)(F)F)cc2)[C@@H](C)CN([C@H](C)CO)C(=O)c2cc(NC(=O)NC3CCCCC3)ccc2O1	none
O=S(=O)(c1ccccc1)c1nc(-c2ccccc2Cl)oc1NCc1cccnc1	none (no result: PD-1 reverse act)
C[C@@H]1CN([C@@H](C)CO)C(=O)c2cc(NS(=O)(=O)c3ccc(Cl)cc3)ccc2O[C@@H]1CN(C)Cc1ccc(Cl)c(Cl)c1	NOMO-1 viab 115.5 (no result: STK33 inh)
C[C@@H]1CN([C@H](C)CO)C(=O)c2cc(NS(=O)(=O)c3ccc(Cl)cc3)ccc2O[C@@H]1CN(C)Cc1ccc(Cl)c(Cl)c1	NOMO-1 viab 89.9 (no result: PD-1 reverse act, STK33 inh)
COC(=O)c1ccc(-n2c(CCC(=O)O)ccc2-c2ccc(Br)cc2)cc1	none
C[C@H](CO)N1C[C@H](C)[C@H](CN(C)Cc2ccc(Oc3ccccc3)cc2)Oc2ccc(NC(=O)Cc3cn(C)c4ccccc34)cc2C1=O	none (no result: STK33 inh)
Cc1ccc(S(=O)(=O)N2CCC(=O)c3ccccc32)cc1	NOMO-1 viab 110 (no result: STK33 inh)
Cc1ccc(OCC(=O)Nc2ccc(Cl)c(-c3nc4ccccc4s3)c2)cc1	none
C[C@@H]1CCCCO[C@@H](CN(C)CC2CC2)[C@@H](C)CN([C@H](C)CO)C(=O)c2cc(NC(=O)Nc3ccc(C(F)(F)F)cc3)ccc2O1	NOMO-1 viab 118.9
COC(=O)c1cc(OC)c(OC)cc1NC(=O)CSc1nc2ccccc2o1	none
COc1ccccc1COc1ccc2c3c(c(=O)oc2c1C)CCCCC3	NOMO-1 viab 86.8 (no result: STK33 inh)
CN(/N=C/c1ccccc1)C1=NS(=O)(=O)c2ccccc21	none (no result: STK33 inh)
CCN(C(=O)c1cnccc1C(F)(F)F)c1nc2cc(Cl)ccc2s1	none (no result: STK33 inh)
C=C1[C@H](OC(=O)C(C)CC)[C@@H](OC(=O)C(C)C)[C@@H](O)C(C)(C)/C=C\[C@H](C)C(=O)[C@@]2(O)C[C@H](C)[C@H](O)[C@@H]2[C@H]1OC(=O)C(C)CC (stereo partly drawn)	PD-1 reverse act 55.9
Nc1cc(N)nc(SCC(=O)Nc2cccc(C(F)(F)F)c2)n1	none (no result: PD-1 reverse act)
CCCC(=O)Nc1ccc(N)cc1	none (no result: STK33 inh)
C[C@@H]1CN([C@@H](C)CO)C(=O)c2cccc(NC(=O)c3nc4ccccc4s3)c2O[C@@H]1CN(C)S(=O)(=O)c1ccc(Cl)cc1	NOMO-1 viab 113.1 (no result: STK33 inh)
COc1ccc(C2(CNC(=O)CC#N)CCCC2)cc1OC	none (no result: PD-1 reverse act)
Nc1cc(N)nc(SCC(=O)Nc2ccc(Oc3ccccc3)cc2)n1	none
C[C@H]1CN([C@@H](C)CO)C(=O)Cc2cc(N(C)C)ccc2O[C@H]1CN(C)S(=O)(=O)c1ccc(Cl)cc1	NOMO-1 viab 115
C[C@@H]1CN([C@@H](C)CO)C(=O)Cc2cc(NS(=O)(=O)c3ccc(Cl)cc3)ccc2O[C@@H]1CN(C)Cc1ccccc1	NOMO-1 viab inconclusive
O=C(CSc1nnc(-c2cccnc2)n1C1CCCCC1)Nc1ccc(Cl)cc1	none
CCC(C)(C)NC(=S)Nc1cccc(OC)c1	none (no result: STK33 inh)
